Of roughly 7,900 targets only a part is listed; those with a hit were picked by preference. About 0.6% of all pairs of compound and target were hits.
Compound: c1cn2cc(-c3ccc4cn[nH]c4c3)nc(Nc3ccc(N4CCOCC4)cc3)c2n1 [entospletinib]
Assay: log2 fold change, soluble protein after heating vs DMSO (PISA); higher = thermal stabilisation; K562 cells, 10 uM, 30 min; active = over 0.2 and 3.5 SD of the protein, either way, in both replicates (recomputed)
Summary of the method: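 Quantification of soluble protein used TMTpro 16plex LC-MS/MS, with channel sums equalised. Samples were the supernatant after 21,000xg for 90 min of pooled aliquots from K562 cells (2×10^6 cells/mL) treated with 10 μM compound for 30 min, heated for 3 min over 48°C-58°C, and extracted in PBS with 0.5% NP-40 at 4°C. Values, from duplicates, describe thermal stability against control samples on a log2 fold-change scale.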

Chain of UniProt P33121 (P33121 whole entry, looked up): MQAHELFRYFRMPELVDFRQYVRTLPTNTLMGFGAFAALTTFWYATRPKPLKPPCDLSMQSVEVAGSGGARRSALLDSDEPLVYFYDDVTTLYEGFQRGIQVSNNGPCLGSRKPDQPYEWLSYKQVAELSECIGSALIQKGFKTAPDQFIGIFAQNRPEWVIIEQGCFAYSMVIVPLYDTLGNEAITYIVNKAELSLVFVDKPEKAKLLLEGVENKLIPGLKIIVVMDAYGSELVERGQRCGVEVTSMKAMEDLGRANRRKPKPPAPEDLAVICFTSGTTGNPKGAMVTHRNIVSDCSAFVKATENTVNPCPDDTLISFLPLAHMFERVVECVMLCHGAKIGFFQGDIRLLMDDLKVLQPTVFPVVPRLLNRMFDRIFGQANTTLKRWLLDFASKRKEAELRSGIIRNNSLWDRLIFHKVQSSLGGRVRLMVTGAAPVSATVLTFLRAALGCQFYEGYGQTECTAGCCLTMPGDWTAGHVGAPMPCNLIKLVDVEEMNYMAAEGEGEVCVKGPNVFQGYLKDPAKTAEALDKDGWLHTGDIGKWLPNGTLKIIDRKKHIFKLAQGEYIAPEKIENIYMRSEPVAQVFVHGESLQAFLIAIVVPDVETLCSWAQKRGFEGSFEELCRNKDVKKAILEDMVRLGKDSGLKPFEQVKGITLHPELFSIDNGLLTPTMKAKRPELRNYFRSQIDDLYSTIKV
Chain of UniProt P24666 (P24666 whole entry, looked up): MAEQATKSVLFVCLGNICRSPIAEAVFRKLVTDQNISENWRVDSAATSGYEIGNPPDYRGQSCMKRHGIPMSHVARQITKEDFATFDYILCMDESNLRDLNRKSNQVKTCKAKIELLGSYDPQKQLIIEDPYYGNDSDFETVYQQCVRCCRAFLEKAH
Chain of UniProt O95573 (O95573 whole entry, looked up): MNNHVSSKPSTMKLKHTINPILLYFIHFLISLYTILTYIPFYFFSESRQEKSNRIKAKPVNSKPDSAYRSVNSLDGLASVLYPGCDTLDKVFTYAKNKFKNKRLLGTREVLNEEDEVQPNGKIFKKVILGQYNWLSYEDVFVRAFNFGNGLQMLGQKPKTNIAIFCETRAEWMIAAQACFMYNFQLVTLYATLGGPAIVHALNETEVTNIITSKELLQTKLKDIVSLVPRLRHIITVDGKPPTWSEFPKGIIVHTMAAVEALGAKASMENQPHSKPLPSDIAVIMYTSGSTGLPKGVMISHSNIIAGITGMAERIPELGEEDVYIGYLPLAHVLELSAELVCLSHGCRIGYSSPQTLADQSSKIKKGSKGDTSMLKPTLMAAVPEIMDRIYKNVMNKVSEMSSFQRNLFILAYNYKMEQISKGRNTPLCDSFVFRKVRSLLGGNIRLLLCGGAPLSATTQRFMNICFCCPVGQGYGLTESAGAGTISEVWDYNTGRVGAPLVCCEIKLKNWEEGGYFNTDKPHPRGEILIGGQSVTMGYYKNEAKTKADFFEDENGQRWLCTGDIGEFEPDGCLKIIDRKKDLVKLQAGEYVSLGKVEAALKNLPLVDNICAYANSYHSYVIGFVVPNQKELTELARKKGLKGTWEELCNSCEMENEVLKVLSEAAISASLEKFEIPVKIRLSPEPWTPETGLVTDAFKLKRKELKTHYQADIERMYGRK
Chain of UniProt Q93050 (Q93050 whole entry, looked up): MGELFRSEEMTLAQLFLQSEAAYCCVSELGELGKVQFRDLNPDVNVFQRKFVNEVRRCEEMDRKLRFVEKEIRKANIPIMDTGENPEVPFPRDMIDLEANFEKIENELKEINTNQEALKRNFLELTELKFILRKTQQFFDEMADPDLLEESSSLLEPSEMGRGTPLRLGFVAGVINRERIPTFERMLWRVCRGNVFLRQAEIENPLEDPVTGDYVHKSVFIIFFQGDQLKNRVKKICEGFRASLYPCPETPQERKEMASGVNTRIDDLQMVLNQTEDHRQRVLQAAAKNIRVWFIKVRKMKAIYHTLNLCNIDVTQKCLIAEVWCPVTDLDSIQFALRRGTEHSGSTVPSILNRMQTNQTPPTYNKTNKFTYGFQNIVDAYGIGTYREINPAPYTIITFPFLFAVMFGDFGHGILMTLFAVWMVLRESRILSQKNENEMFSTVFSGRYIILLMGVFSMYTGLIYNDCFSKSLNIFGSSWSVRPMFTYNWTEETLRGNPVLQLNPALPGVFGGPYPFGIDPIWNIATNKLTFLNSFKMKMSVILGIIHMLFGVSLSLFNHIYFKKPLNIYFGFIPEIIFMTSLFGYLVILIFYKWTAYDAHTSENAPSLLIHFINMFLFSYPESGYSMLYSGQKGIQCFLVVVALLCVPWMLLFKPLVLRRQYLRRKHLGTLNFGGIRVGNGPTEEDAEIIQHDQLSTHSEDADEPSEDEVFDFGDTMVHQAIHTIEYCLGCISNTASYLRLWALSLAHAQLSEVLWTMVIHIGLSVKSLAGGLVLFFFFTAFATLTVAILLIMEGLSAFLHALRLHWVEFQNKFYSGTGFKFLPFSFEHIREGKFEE
Chain of UniProt P56385 (P56385 whole entry, looked up): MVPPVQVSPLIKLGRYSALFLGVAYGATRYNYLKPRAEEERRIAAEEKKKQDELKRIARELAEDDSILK
Chain of UniProt Q99798 (Q99798 whole entry, looked up): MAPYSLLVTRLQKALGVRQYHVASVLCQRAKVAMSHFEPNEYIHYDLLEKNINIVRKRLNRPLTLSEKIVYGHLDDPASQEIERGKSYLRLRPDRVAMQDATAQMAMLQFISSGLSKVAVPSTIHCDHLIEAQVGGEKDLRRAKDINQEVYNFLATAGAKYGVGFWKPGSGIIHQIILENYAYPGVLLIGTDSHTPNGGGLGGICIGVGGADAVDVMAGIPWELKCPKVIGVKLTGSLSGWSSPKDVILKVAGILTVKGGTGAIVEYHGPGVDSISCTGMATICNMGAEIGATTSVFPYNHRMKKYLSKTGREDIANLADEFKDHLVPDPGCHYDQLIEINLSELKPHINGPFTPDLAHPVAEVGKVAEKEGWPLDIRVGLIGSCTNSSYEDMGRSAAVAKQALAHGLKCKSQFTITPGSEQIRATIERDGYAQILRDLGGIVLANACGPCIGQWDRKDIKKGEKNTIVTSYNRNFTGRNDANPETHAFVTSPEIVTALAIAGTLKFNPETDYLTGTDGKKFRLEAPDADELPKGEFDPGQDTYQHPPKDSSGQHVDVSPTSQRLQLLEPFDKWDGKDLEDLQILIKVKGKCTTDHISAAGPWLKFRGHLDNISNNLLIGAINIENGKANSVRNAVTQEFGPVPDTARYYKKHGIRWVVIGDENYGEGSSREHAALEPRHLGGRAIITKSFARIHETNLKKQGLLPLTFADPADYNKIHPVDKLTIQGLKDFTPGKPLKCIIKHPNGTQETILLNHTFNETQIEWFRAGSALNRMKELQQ
Chain of UniProt Q9P287 (Q9P287 whole entry, looked up): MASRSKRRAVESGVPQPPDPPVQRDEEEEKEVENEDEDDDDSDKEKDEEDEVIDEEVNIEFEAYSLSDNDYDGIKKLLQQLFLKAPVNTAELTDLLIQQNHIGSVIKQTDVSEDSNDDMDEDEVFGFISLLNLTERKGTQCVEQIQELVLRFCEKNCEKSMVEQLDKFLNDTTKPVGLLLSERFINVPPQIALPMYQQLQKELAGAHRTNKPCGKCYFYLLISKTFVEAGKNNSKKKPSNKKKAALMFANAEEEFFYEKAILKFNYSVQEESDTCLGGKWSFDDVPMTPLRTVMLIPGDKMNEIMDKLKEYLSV
Chain of UniProt Q9BR61 (Q9BR61 whole entry, looked up): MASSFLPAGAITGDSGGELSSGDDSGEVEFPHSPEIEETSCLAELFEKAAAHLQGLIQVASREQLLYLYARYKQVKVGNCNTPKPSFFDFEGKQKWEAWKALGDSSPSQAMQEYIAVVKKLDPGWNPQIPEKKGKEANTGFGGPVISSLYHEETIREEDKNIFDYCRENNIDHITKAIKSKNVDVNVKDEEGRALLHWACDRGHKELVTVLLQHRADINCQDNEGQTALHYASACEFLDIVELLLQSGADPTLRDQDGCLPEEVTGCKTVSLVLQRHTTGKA
Chain of UniProt P53680 (P53680 whole entry, looked up): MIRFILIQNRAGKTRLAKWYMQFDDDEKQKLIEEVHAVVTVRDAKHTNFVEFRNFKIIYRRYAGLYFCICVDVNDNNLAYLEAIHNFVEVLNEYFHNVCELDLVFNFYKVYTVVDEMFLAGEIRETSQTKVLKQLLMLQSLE
Chain of UniProt Q9UI12 (Q9UI12 whole entry, looked up): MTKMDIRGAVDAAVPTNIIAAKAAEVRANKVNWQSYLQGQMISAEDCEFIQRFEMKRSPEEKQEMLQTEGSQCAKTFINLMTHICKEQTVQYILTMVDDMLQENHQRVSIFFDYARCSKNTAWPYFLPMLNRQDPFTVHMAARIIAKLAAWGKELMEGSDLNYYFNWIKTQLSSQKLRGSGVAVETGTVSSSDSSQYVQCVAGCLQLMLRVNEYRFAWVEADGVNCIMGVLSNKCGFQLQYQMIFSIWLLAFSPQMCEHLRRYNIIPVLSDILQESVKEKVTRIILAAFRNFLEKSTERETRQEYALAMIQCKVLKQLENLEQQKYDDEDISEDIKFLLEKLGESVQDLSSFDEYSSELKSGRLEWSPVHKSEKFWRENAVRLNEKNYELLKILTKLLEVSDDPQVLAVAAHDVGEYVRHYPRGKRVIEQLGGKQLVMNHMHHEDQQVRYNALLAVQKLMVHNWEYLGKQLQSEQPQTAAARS
Chain of UniProt Q9NXW9 (Q9NXW9 whole entry, looked up): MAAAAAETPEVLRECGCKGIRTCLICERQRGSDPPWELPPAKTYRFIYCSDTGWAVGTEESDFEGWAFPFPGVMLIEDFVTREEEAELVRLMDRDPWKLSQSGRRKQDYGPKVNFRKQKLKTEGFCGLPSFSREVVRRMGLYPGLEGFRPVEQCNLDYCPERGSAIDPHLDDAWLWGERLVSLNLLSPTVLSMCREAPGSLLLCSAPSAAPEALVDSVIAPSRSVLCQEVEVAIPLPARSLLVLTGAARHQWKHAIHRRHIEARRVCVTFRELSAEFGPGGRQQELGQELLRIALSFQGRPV
Chain of UniProt Q8WUW1 (Q8WUW1 whole entry, looked up): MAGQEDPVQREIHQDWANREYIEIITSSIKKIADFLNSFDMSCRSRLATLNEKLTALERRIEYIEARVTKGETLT

log2 fold change, inactive:
ATP6V1C1 (UniProt P21283) -0.02
ABCB6 (UniProt Q9NP58) 0.026
ADD3 isoform 2 (UniProt Q9UEY8) -0.066
AARSD1 isoform 3 (UniProt Q9BTE6) -0.066
AKAP8 (UniProt O43823) -0.018
ASNS (UniProt P08243) 0.004
ACBD6 (UniProt Q9BR61) 0.035
AGO1 (UniProt Q9UL18) -0.2
ATP1A1 (UniProt P05023) 0.002
ALKBH4 (UniProt Q9NXW9) -0.029
AGPS (UniProt O00116) 0.008
ATP5ME (UniProt P56385) 0.027
AP2S1 (UniProt P53680) 0.028
ACSL3 (UniProt O95573) -0.06
ARF4 (UniProt P18085) -0.088
AP2M1 (UniProt C9JTK4) 0.047
ARFGAP2 (UniProt Q8N6H7) 0.007
ATR (UniProt Q13535) -0.021
AZI2 (UniProt Q9H6S1) -0.142
AGRN (UniProt O00468) 0.018
ARL6IP4 (UniProt Q66PJ3) 0.034
ACO2 (UniProt Q99798) -0.008
AAR2 (UniProt Q9Y312) -0.017
BRD8 isoform 2 (UniProt Q9H0E9) 0.045
ALDH1B1 (UniProt P30837) -0.018
BRK1 isoform 2 (UniProt Q8WUW1) 0.047
BCCIP isoform 2 (UniProt Q9P287) 0.008
AMFR (UniProt Q9UKV5) -0.059
ASH2L (UniProt Q9UBL3) -0.02
AFG1L (UniProt Q8WV93) -0.029
ATP6V1H (UniProt Q9UI12) 0.004
ACP1 (UniProt P24666) 0.102
ACSL1 (UniProt P33121) -0.006
ATP6V0A1 isoform 3 (UniProt Q93050) 0.079
AK6 (UniProt Q9Y3D8) -0.048
AFDN isoform 1 (UniProt P55196) -0.028
BCAP29 isoform 2 (UniProt Q9UHQ4) -0.005
ATP23 (UniProt Q9Y6H3) 0.077
ACADVL isoform 3 (UniProt P49748) 0.002

Source: the supplement of paper PMC10849652
